# Data reported in PubChem BioAssay.
# Values joined by “and” are separate entries in the source; they are usually repeats but may differ in a detail not shown here. Equal values may be shown once. Active and inactive are the calls of the source. Rule as the data show it, unless noted: active = inhibition above about 80%; inactive = the rest.
# Assays:
# [1] = viability loss with induced miR-34 in A549 – imaging, A549 dox-inducible miR-34, nuclei and caspase counts, primary screen (AID 1347080;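 active = compounds whose cell count with miR-34 switched on is under 0.7 times the count with it off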); conditions: A549 miR-34 inducible, Hoechst nuclei count, 48 h
# [2] = MELAS cybrid and Rieske KO viability enhancers – cell-based, MELAS cybrids, Rieske KO mouse fibroblasts, CellTiter-Glo, primary screen (AID 1508586;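 active = mean z-score across replicates of 1.96 or higher in either the MELAS or the Rieske mutant cell line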;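 also: z relative to plate mean and SD of compound and empty wells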); conditions: low glucose
# [3] = galactose survival enhancers in mitochondrial complex I cybrids – cell-based, galactose medium, ATP luminescence, primary screen (AID 1645843;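 active = z-score of at least 1.8 in each of two replicates, scored against plate mean and spread of sample wells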;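 also: positive z means more ATP and so rescue of galactose-driven cybrid death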); conditions: complex I mutant cybrid cells, 72 h, stronger effect = higher value
# [4] = growth inhibition, single agent or in combination, cell-based, chromothripsis tumors, cisplatin or BGB combos (AID 1671449); conditions: LFS_MB_P medulloblastoma cells;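 also: cells exposed for 96 hours; 0% = vehicle DMSO and 100% = killing by high DMSO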
# [5] = growth inhibition, single agent and combos, cell-based, chromothripsis tumors, cisplatin or BGB combos (AID 1671450); conditions: HDN33 neuroblastoma cells, stronger effect = higher value;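 also: cells exposed to compound for four days; 0% = vehicle DMSO and 100% = cell killing by high DMSO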
# [6] = growth inhibition, single agents and combos, ICB984, cell-based, cisplatin or BGB combos, synergistic combos for chromothripsis tumors (AID 1671451; call rule not given here;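 also: cells exposed for 96 hours before readout; 0% = vehicle DMSO and 100% = killing by high DMSO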); conditions: ICB984 medulloblastoma cells, drug combinations, stronger effect = higher value
# [7] = growth inhibition, single agents and combos, LFS_MB_1R, cell-based, cisplatin or BGB combos, synergistic combos for chromothripsis tumors (AID 1671452); conditions: LFS_MB_1R medulloblastoma cells, stronger effect = higher value;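 also: cells exposed for 96 hours before readout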
# [8] = growth inhibition, single agents and combos, HTB85, cell-based, BGB or cisplatin IC20 combos, synergistic combos for chromothripsis tumors (AID 1671453); conditions: HTB85 osteosarcoma cells, drug combinations, stronger effect = higher value;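 also: cells exposed for 96 hours before readout; 0% = vehicle DMSO and 100% = high DMSO killing control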
# [9] = growth inhibition, single agents and combos, CRL2098, cell-based, BGB or cisplatin IC20 combos, synergistic combos for chromothripsis tumors (AID 1671454); conditions: CRL2098 osteosarcoma cells, drug combinations, stronger effect = higher value;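 also: cells exposed for 96 h before readout; 0% = vehicle DMSO and 100% = killing by high DMSO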
# [10] = growth inhibition, single agents and combos, HD-MB03, cell-based, BGB or cisplatin IC20 combos, synergistic combos for chromothripsis tumors (AID 1671455; in the data active = inhibition above about 83%;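 also: 0% = vehicle DMSO and 100% = high DMSO as cytotoxic control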); conditions: HD-MB03 medulloblastoma cells, stronger effect = higher value
# [11] = growth inhibition, single agents and combos, UWB1.289, cell-based, BGB or cisplatin combos, synergistic combos for chromothripsis tumors (AID 1671456); conditions: UWB1.289 ovarian carcinoma cells, stronger effect = higher value;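 also: cells exposed to compound for four days; 0% = vehicle DMSO and 100% = killing by high DMSO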
# [12] = growth inhibition, single agents and combos, LFS_MB_2R, cell-based, cisplatin combos, synergistic combos for chromothripsis tumors (AID 1671457); conditions: LFS_MB_2R medulloblastoma cells, stronger effect = higher value;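 also: cells exposed to compound for four days before readout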
# [13] = growth inhibition, MDA-MB-436, cell-based, BGB or cisplatin combos, synergistic combos for chromothripsis tumors (AID 1671458; call rule not given here;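 also: cells exposed for 96 hours; 0% = vehicle DMSO and 100% = killing by high DMSO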); conditions: MDA-MB-436 breast carcinoma growth inhibition, drug combinations, stronger effect = higher value
# [14] = UWB1.289_BRCA1 ovarian cancer growth, cell-based, BGB or cisplatin combinations (AID 1671459); conditions: UWB1.289 BRCA1 ovarian carcinoma, drug combinations, stronger effect = higher value
# [15] = drug combination toxicity in non-malignant astrocytes – cell-based, BGB or cisplatin IC20 combos, cytotoxicity control for chromothriptic childhood tumor combination screen (AID 1671460); conditions: Human astrocytes, viability inhibition, drug combinations, at 0.5 µM, stronger effect = higher value;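 also: cells exposed to compounds for 96 hours before viability readout; 0% = vehicle and 100% = killing control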
# [16] = BT084 cell growth, single and combined drugs, ICGC_MB145, cisplatin and BGB IC40 combos (AID 1671461); conditions: BT084 medulloblastoma cells, drug combinations, stronger effect = higher value;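 also: cells exposed to drugs for 96 hours; 0% = vehicle DMSO and 100% = high DMSO full killing control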
# [17] = RCMB18 cell growth, single agent and combined, cisplatin and BGB IC40 combos (AID 1671462); conditions: RCMB18 medulloblastoma cells, stronger effect = higher value;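 also: cells exposed to compound for four days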
# [18] = CRL1545 cell growth, single agent and combined, cisplatin and BGB IC20 combos (AID 1671464); conditions: CRL1545 osteosarcoma cells, stronger effect = higher value;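 also: cells exposed to compound for 96 hours before readout; 0% = vehicle DMSO and 100% = high DMSO killing control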
# [19] = compounds altering viability of human ES cells (AID 493140; call rule not given here;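 also: cells exposed to compounds for four days before counting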); conditions: human embryonic stem cell survival screen; stronger effect = higher value
# [20] = P. berghei load reduction in hepatocytes – cell-based, HepG2, luciferase luminescence, HepG2 viability, primary screen (AID 624349; in the data active = parasite load remaining mostly below about 12%, no sharp cut-off; inactive = mostly above about 10%;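 also: 100% = mean of DMSO negative control wells on the same plate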); conditions: P. berghei liver stage in HepG2, luciferase luminescence, concentration not given here; parasite load remaining: stronger effect = lower value; viability: measured here: HepG2 viability without parasites
# [21] = stronger effect = lower value, cell number ratio, induced over uninduced
# [22] = measured here: relative caspase fold change +Dox/-Dox
# [23] = measured here: total cells with miR-34 induction, stronger effect = lower value
# [24] = measured here: total cells without miR-34 induction
# [25] = MELAS cybrid survival, CellTiter-Glo 48 h, stronger effect = higher value
# [26] = Rieske KO mouse fibroblast survival, CellTiter-Glo 72 h
# [27] = measured here: combination with BGB IC40, at 0.05 µM
# [28] = measured here: with BGB IC20 combination, at 0.5 µM
# [29] = measured here: with cisplatin IC20 combination, at 0.5 µM
# [30] = measured here: combination with cisplatin, at 0.5 µM
# [31] = measured here: combination with cisplatin, at 5 µM
compound,measurement,setting,value
Cc1cn(C2C=CC(CO)O2)c(=O)[nH]c1=O (stereo unspecified),fold change,[1]; [21],0.962 (inactive) and 0.935 (inactive)
same,fold change,[1]; [22],1.05 and 0.911
same,cell count,[1]; [23],8970 and 7330
same,cell count,[1]; [24],9320 and 7840
same,z-score,[2]; [25],-0.48 (inactive)
same,z-score,[2]; [26],0.518
same,z-score,[3],0.42 (inactive)
same,inhibition,"[4]; at 0.5 µM, stronger effect = higher value",-20.9% (inactive)
same,inhibition,"[4]; measured here: combination with BGB IC20, at 0.005 µM",-5.29%
same,inhibition,"[4]; measured here: combination with BGB IC40, at 0.005 µM",-35%
same,inhibition,[4]; [27],-15.2%
same,inhibition,"[4]; measured here: combination with cisplatin, at 0.5 µM, stronger effect = higher value",-28.2%
same,inhibition,"[4]; measured here: combination with cisplatin, at 5 µM, stronger effect = higher value",-24.4%
same,inhibition,"[5]; BGB combo, at 5 µM",-42.2%
same,inhibition,[5]; at 0.5 µM,-34.4% (inactive)
same,inhibition,"[5]; cisplatin combo, at 5 µM",-46.6%
same,inhibition,[5]; [28],-50.9%
same,inhibition,[5]; [29],-24.2%
same,inhibition,"[5]; single agent, at 5 µM",-41%
same,inhibition,"[6]; BGB IC20 combo, at 0.005 µM",-4.4%
same,inhibition,"[6]; BGB IC40 combo, at 0.005 µM",-46.7%
same,inhibition,"[6]; BGB IC40 combo, at 0.05 µM",-3.74%
same,inhibition,[6]; at 0.5 µM,-26.7% (inactive)
same,inhibition,"[6]; cisplatin combo, at 0.05 µM",-6.64%
same,inhibition,"[6]; cisplatin combo, at 0.5 µM",-35.4%
same,inhibition,"[6]; cisplatin combo, at 5 µM",-36.2%
same,inhibition,"[6]; measured here: 5 uM single agent, at 5 µM",-29.8%
same,inhibition,[7]; at 0.5 µM,-29.1% (inactive)
same,inhibition,[7]; [27],-18.5%
same,inhibition,[7]; [30],-42.3%
same,inhibition,[7]; [31],-74.7%
same,inhibition,[8]; at 0.5 µM,-32.3% (inactive)
same,inhibition,"[8]; measured here: with BGB IC20, at 0.5 µM",-52.5%
same,inhibition,"[8]; measured here: with BGB IC20, at 5 µM",-73.7%
same,inhibition,"[8]; measured here: with cisplatin IC20, at 0.5 µM",-25.1%
same,inhibition,"[8]; measured here: with cisplatin IC20, at 5 µM",-14.5%
same,inhibition,"[8]; single agent, at 5 µM",6.05%
same,inhibition,[9]; at 0.5 µM,-98.7% (inactive)
same,inhibition,"[9]; measured here: combination with BGB at IC20, at 0.5 µM",-91.8%
same,inhibition,"[9]; measured here: combination with cisplatin at IC20, at 0.5 µM",-105%
same,inhibition,[10]; at 0.5 µM,-18.8% (inactive)
same,inhibition,"[10]; measured here: combo with BGB at IC20, at 0.5 µM",-15.9%
same,inhibition,"[10]; measured here: combo with cisplatin at IC20, at 0.5 µM",-28%
same,inhibition,[11]; at 0.5 µM,-10.5% (inactive)
same,inhibition,"[11]; measured here: inhibition with BGB combination, at 0.05 µM",-4.7%
same,inhibition,"[11]; measured here: inhibition with cisplatin combination, at 0.05 µM",-16.8%
same,inhibition,[12]; at 0.5 µM,-12.5% (inactive)
same,inhibition,[12]; [30],-17.8%
same,inhibition,[12]; [31],-34.1%
same,inhibition,[13]; at 0.5 µM,-24% (inactive)
same,inhibition,"[13]; measured here: BGB combination, at 0.5 µM",-19.7%
same,inhibition,"[13]; measured here: BGB combination, at 5 µM",-23.5%
same,inhibition,"[13]; measured here: cisplatin combination, at 0.5 µM",-37.6%
same,inhibition,"[13]; measured here: cisplatin combination, at 5 µM",-21%
same,inhibition,"[14]; BGB combination, concentration series, at 5 µM",-25.5%
same,inhibition,[14]; at 0.5 µM,-15.9% (inactive)
same,inhibition,"[14]; cisplatin combination, concentration series, at 5 µM",-8.88%
same,inhibition,[15],-7.19% (inactive)
same,inhibition,[15]; measured here: combo with BGB IC20,-8.45%
same,inhibition,[15]; measured here: combo with cisplatin IC20,-23.8%
same,inhibition,[16]; at 0.5 µM,-17.7% (inactive)
same,inhibition,"[16]; cisplatin combination, at 0.5 µM",-7.07%
same,inhibition,"[16]; cisplatin combination, at 5 µM",-5.39%
same,inhibition,"[16]; measured here: BGB IC40 combination 0.05 uM, at 0.05 µM",-19.6%
same,inhibition,"[16]; single agent, at 5 µM",-14%
same,inhibition,[17]; at 0.5 µM,-28.5% (inactive)
same,inhibition,"[17]; cisplatin combo, at 5 µM",-44.1%
same,inhibition,"[17]; measured here: BGB IC40 combination, at 0.05 µM",-19.7%
same,inhibition,[17]; [30],-44.8%
same,inhibition,"[17]; single agent, at 5 µM",-28.1%
same,inhibition,[18]; at 0.5 µM,-40.6% (inactive)
same,inhibition,[18]; [28],-40.6%
same,inhibition,[18]; [29],-43.7%
same,inhibition,"[18]; single agent, at 0.05 µM",-24.2%
same,inhibition,"[18]; single agent, at 5 µM",-21.8%
CNC(=C[N+](=O)[O-])NCCSCc1csc(CN(C)C)n1,survival,[19],4.67 (inactive)
same,fold change,[1]; [21],0.834 (inactive) and 1.04 (inactive)
same,fold change,[1]; [22],1.65 and 0.659
same,cell count,[1]; [23],8750 and 8440
same,cell count,[1]; [24],10500 and 8100
same,z-score,[2]; [25],-0.241 (inactive)
same,z-score,[2]; [26],-0.0279
same,z-score,[3],0.825 (inactive)
C=C1/C(=C/C=C2/CCC[C@]3(C)[C@@H]([C@H](C)CCCC(C)C)CC[C@@H]23)C[C@@H](O)C[C@@H]1O,parasite load remaining,[20],43.3% (inactive)
same,viability,[20],115%
same,fold change,[1]; [21],0.847 (inactive)
same,fold change,[1]; [22],0.894
same,cell count,[1]; [23],8220
same,cell count,[1]; [24],9710
same,z-score,[2]; [25],0.628 (inactive) and 0.37 (inactive)
same,z-score,[2]; [26],0.674 and -0.198
same,z-score,[3],-2.23 (inactive)
O[C@H]1[C@H](O)[C@@H](O)[C@@H]2O[C@@H]2[C@@H]1O,parasite load remaining,[20],29.7% (inactive)
same,viability,[20],72%
same,fold change,[1]; [21],0.828 (inactive)
same,fold change,[1]; [22],1.47
same,cell count,[1]; [23],9740
same,cell count,[1]; [24],11800
same,z-score,[2]; [25],0.534 (inactive)
same,z-score,[2]; [26],0.1
same,z-score,[3],0.2 (inactive)
